Screening data (PubChem)
Rows were chosen to be rich in hits. Some 0.45% of all compounds tested hit in one or more screens of this group.
LGR2 inh – Drosophila LGR2 receptor signaling inhibition. hit rate 0.35% among 380,000. inhibition, % at 9.99 µM. HEK293 LGR2, CRE-luciferase, bursicon-stimulated, 4 h;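 active = drop in luminescence signal, shown as inhibition above about 50% in the replicate tests, limit read from the data, passing the limit was not always enough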;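 also: agonist challenge used bursicon conditioned medium at about half maximal strength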
NCOA3 inh – inhibits human SRC3 coactivator; hit rate 0.17% among 360,000; HEK293 GAL4-SRC3 luciferase reporter, luminescence; inhibition, % at 3.6 µM; AID 588352; Q9Y6Q9;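 active = inhibition above a per-campaign cutoff, the mean of all compounds plus 3 SD, cut at about 60% in these data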;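 also: 0% = DMSO-treated cells and 100% = gossypol-treated cells at 36 µM; higher means less SRC3-driven luciferase light from the GAL4 reporter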
NCOA2 inhibitor – inhibits human steroid receptor coactivator 2. Q15596. HEK293 GAL4-SRC2 luciferase reporter, luminescence. inhibition, % at 9 µM. hit rate 0.17% among 370,000;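 active = inhibition above the mean inhibition of all tested compounds plus 3 SD, set per campaign, cut at about 52% in these data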;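 also: 0% = DMSO treated cells and 100% = cells given Gossypol at 36 µM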
Target sequence (Q15596 whole entry, looked up, the tested form may be a part): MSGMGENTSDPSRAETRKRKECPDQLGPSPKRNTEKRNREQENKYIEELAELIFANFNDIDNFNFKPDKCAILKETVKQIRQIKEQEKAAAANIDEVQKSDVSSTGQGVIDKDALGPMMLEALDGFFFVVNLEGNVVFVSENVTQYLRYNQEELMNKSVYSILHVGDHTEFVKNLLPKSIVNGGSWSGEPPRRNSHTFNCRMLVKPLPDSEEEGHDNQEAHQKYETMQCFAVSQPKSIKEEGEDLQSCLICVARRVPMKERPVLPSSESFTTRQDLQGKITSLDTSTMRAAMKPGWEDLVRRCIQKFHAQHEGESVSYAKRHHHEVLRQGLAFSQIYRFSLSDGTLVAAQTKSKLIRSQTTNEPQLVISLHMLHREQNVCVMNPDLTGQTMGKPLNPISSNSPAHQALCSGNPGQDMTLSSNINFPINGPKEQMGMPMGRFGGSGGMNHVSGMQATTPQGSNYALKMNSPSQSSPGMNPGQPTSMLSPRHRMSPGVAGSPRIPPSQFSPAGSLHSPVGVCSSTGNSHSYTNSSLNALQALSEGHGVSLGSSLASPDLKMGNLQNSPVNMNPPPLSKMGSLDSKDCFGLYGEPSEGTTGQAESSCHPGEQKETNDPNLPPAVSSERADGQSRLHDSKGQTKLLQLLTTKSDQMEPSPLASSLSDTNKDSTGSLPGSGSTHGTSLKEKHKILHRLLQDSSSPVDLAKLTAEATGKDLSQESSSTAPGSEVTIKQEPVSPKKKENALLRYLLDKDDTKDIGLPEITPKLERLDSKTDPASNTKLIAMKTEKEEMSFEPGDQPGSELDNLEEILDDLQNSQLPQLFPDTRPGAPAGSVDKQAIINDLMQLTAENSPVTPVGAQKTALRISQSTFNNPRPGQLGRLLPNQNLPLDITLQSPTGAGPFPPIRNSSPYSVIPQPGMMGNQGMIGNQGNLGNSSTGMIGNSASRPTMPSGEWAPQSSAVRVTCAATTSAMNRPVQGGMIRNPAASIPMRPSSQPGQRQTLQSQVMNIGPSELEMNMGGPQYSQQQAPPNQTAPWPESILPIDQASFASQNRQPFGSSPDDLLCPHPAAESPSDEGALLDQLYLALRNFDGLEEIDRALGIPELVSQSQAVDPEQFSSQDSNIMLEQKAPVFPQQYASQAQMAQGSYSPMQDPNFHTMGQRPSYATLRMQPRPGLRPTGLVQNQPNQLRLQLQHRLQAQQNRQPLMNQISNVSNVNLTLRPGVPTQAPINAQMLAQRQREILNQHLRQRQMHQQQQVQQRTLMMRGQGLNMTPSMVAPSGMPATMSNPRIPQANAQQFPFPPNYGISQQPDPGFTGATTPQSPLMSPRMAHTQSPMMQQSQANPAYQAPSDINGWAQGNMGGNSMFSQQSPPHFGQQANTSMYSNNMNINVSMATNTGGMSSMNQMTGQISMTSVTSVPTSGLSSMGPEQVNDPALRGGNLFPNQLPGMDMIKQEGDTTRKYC
SRC1 inh – inhibitors of human steroid receptor coactivator 1 (SRC1) | inhibition, % at 3.6 µM | HEK293 GAL4-SRC1 luciferase reporter, luminescence | Q15788 | hit rate 0.12% among 360,000;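 active = inhibition above the campaign mean plus 3 SD, with each screening campaign given its own cutoff, cut at about 60% in these data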;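 also: 0% = DMSO treated cells and 100% = gossypol at 36 µM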
NR5A2 inv ag – inverse agonists of human LRH-1 (NR5A2) | O00482 | hit rate 0.13% among 360,000 | inhibition, % at 3.6 µM | HEK293T StAR-luciferase reporter, LRH-1 transfected, 24 h;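 active = inhibition above the mean inhibition of all tested compounds plus 3 SD, cut at about 73% in these data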;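 also: 0% = DMSO wells and 100% = reporter-only cells lacking LRH-1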
An asterisk follows results filed as active; . = no result shown; ! = not confirmed by another sample.

SMILES	LGR2 inh	NCOA3 inh	NCOA2 inhibitor	SRC1 inh	NR5A2 inv ag
CCCN1C[C@@H](C)[C@@H](OC)CN(C)C(=O)c2ccc(NC(=O)C3CC3)cc2OC[C@H]1C	2	.	.	.	.
CCCNC(=O)N1CC2(C1)[C@@H](c1ccccc1)[C@H](CO)N2C(=O)C1CC1	1	.	.	.	.
N#Cc1ccc(-c2ccc(C3[C@@H]4CN(C(=O)C5CCCC5)C[C@H]3N4)cc2)cc1 (stereo partly specified)	6	.	.	.	.
CCN(CC)c1ccc(NC(=O)CCCCC(=O)Nc2ccc(N(CC)CC)cc2)cc1	-1	32	57*	6	3
Nc1nc(N)c2cc(CNc3ccc(Cl)c(Cl)c3)ccc2n1	107*	8	13	0	27
O=C(C[C@H]1C=C[C@H](NC(=O)c2ccncc2)[C@@H](CO)O1)Nc1ccccc1	2	.	.	.	.
COc1ccc(-c2nc3ccccc3s2)cc1	80*	-42	-37	-72	-114
O=S(=O)(CC(CN1CCCCC1)N1CCCCC1)c1ccc2ccccc2c1 (stereo unspecified)	50*	43	33	17	-8
Cc1cnc(NC(=O)C2CC(=O)N(c3cccc(Cl)c3)C2)s1 (stereo unspecified)	79*	-9	-19	-12	-4
COc1ccccc1NC(=O)N[C@@H]1CC[C@@H](CCNS(=O)(=O)c2ccc(C)cc2)O[C@@H]1CO	-10	.	.	.	.
COc1ccc(-c2cc(=O)[nH]c3ccccc23)cc1	-6	-8	-29	0	19
COCC(=O)N(C)C[C@H]1Oc2cc(C#CC3CCCC3)ccc2S(=O)(=O)N([C@@H](C)CO)C[C@@H]1C	-7	.	.	.	.
CC(=O)N1CCCCN2[C@H](CO)[C@H](c3ccc(-c4cccc(C)c4)cc3)[C@@H]2C1	55*	.	.	.	.
COc1ccc(NC(=O)/C(Cl)=C(/Cl)S(=O)Cc2ccccc2)cn1 (stereo unspecified)	.	26	84*	-58	69
Cn1c(=O)c2cc(NC(=O)CCc3ccccc3)ccc2n1Cc1cccc(C(F)(F)F)c1	3	1	-5	-13	-3
COc1ccc(C(NC(=O)c2cc(OC)ccc2OC)c2ccccc2)cc1 (stereo unspecified)	-2	5	-13	-3	1
COC(=O)c1c(-c2ccc(N(C)C)cc2)sc2ccc(OC)cc12	-117	-16	61*	0	28
C(=C\c1ccc2ccccc2n1)/c1ccccc1	94*	-35	21	-83	-74
CCc1ccc(S(=O)(=O)/N=C2\C=C(Nc3ccc(O)cc3)C(=O)c3ccccc32)cc1	.	89*	.	88*	90*
C[C@@H](C(=O)Nc1ccc2c(c1)OCO2)n1c(=O)[nH]c2ccccc2c1=O	19	-14	-5	19	-6
N#Cc1ccccc1Cn1cc(/C=C/[N+](=O)[O-])c2ccccc21	69*	23	3	-9	13
CCN(CC)c1ccc(C(=C2C=CC(=[N+](CC)CC)C=C2)c2ccccc2)cc1	105*	62*	94*	33	95*
O=C(C[C@@H]1C=C[C@@H](NC(=O)C2CCOCC2)[C@H](CO)O1)Nc1ccccc1	-2	.	.	.	.
COc1ccc2c3c([nH]c2c1)[C@@H](CO)N(C(=O)C1CC1)CC31CCN(C)CC1	-11	.	.	.	.
C[C@@H](C(=O)Nc1ccc2c(c1)OCCO2)n1c(=O)[nH]c2ccccc2c1=O	16	67*	41	61	52
SMILES	LGR2 inh	NCOA3 inh	NCOA2 inhibitor	SRC1 inh	NR5A2 inv ag
CC(C)c1ccc(NC(=O)Nc2nc(C(N)C(C)C)cs2)cc1 (stereo unspecified)	9	-31	-34	0	-39
CCCNC(=O)N1CC2(CCN(C(=O)C3CCCCC3)CC2)c2c([nH]c3cc(OC)ccc23)[C@@H]1CO	-4	.	.	.	.
O=C(CC(Nc1ccc(Cl)cc1Cl)C(=O)O)c1ccccc1 (stereo unspecified)	42	64*	52	63*	30
CCc1ccn2cc(-c3ccc4c(c3)OCO4)nc2c1	97*	22	40	-33	-70
Cc1nn(-c2ccccc2)c(N2CCCC2)c1/C=N/NC(=O)c1ccccc1O	12	0	-5	-3	-58
COc1ccc2c3c(n(C)c2c1)[C@H](CO)N(C(=O)c1cccnc1)CC31CCN(S(C)(=O)=O)CC1	-21	.	.	.	.
O=C(Nc1ccc(N2CCN(c3ccc(O)cc3)CC2)cc1)Oc1ccccc1	2	13	9	-12	-13
COc1ccc2c3c(n(C)c2c1)[C@H](CO)N(C(=O)C1CCC1)CC31CN(C)C1	-16	.	.	.	.
C[C@H](CO)N1C[C@H](C)[C@H](CN(C)C(=O)Nc2ccc3c(c2)OCO3)OCCCC[C@H](C)Oc2ccc(NC(=O)C3CCCCC3)cc2C1=O	57*	.	.	.	.
O=C(CCc1ccccc1)NC1(Cc2ccccc2)CCN(CCc2cccs2)C1=O (stereo unspecified)	-33	10	7	-8	3
CN1OC[C@@H]2CN[C@H](c3ccc(-c4cc5ccccc5o4)cc3)C[C@@H]21	.	87*	.	87*	91*
Nc1ccc(-c2nc3ccc(N)cc3s2)cc1	53*	-69	-26	-79	-82
COc1ccc2c3c([nH]c2c1)[C@@H](CO)N(Cc1nccs1)CC31CCN(C(=O)C2CCOCC2)CC1	-11	.	.	.	.
CCc1ccc(S(=O)(=O)/N=C2/C=C(Sc3ncn[nH]3)C(=O)c3ccccc32)cc1	.	88*	.	83*	95*
CCC(C)(C)c1ccc(OCCCC[n+]2ccc(C)cc2)c(C(C)(C)CC)c1	34	.	4	.	.
C[C@H](CO)N1C[C@H](C)[C@H](CN(C)C(=O)Nc2ccccc2)OCCCC[C@H](C)Oc2ccc(NC(=O)C3CCCCC3)cc2C1=O	69*	.	.	.	.
O=C(c1ccc(-c2nc3ccccc3s2)s1)N1CCOCC1	76*	.	15	.	.
O=C(O)c1ccc2nc(-c3ccccc3)sc2c1	63*	-4	25	-39	-31
C[C@@H]1CN([C@@H](C)CO)C(=O)c2cccc(NS(=O)(=O)c3cccs3)c2O[C@H]1CN(C)C(=O)Nc1ccccc1	-9	.	.	.	.
CCOc1ccc(NC(=O)Nc2cccc(C(=O)O)c2)cc1	105*	-63	-38	-92	-221
CC(C)(C)c1ccc(C(=O)Nc2nnc(SCC(=O)NCC3CCCO3)s2)cc1 (stereo unspecified)	-46	-101	-82	-94	-131
CC(=O)c1ccc(Nc2nc(-c3sc(C)nc3C)cs2)cc1	97*	-18	-35	-31	17
COc1ccc(-c2cn3cc(C(=O)NN)ccc3n2)cc1	-47	-67	-19	-67	-93
CCN(CC)CCn1nc2c3c(cccc3c1=O)-c1ccccc1-2	.	-52	-198	73*	77*
COc1cc(-c2noc(CCCC(=O)Nc3ccc(C(N)=O)cc3)n2)cc(OC)c1OC	0	-9	-17	-9	-21
